Laboratory results as given in PubChem BioAssay (NCI).
The panel holds about 83,000 compounds, 20% with a hit somewhere; the sample as a whole holds those more often.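 Plates (96-well) were seeded with cells, treated with compound at one concentration, and incubated for 48 hours before percent growth was determined.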 A number with no mark means an inactive call. The source made the active and inactive calls. Rule for the calls: active = growth percent below 10; inactive = the rest.

Experiments:
Experiment in all cases: NCI-60 one-dose screen, 48 h (100 = growth as untreated, 0 = no growth, -100 = all killed)
Conditions in all cases: 10 µM
BT-549 breast = tested on: BT-549 breast
MDA-MB-435 melanoma = tested on: MDA-MB-435 melanoma
SW-620 colon = tested on: SW-620 colon
MCF7 breast = tested on: MCF7 breast
HCT-116 colon = tested on: HCT-116 colon
HCC-2998 colon = tested on: HCC-2998 colon
KM12 colon = tested on: KM12 colon

SMILES | growth (BT-549 breast) | growth (MDA-MB-435 melanoma) | growth (SW-620 colon) | growth (MCF7 breast) | growth (HCT-116 colon) | growth (HCC-2998 colon) | growth (KM12 colon)
CS(=O)(=O)Nc1cccc(-c2cc(-c3ccccc3Cl)c(C#N)c(N)n2)c1 | 37.1% | -45.8% (active) | 24.5% | 22.7% | 21.8% | -3.16% (active) | 24.5%
N#CCCN1C/C(=C/c2ccccc2)C(=O)/C(=C/c2ccccc2)C1 | 44.3% | -30.9% (active) | -24.9% (active) | -12% (active) | -81.7% (active) | -81% (active) | –
C#Cc1ccc(-n2c(/C=C/c3ccc4ccccc4n3)nc3ncccc3c2=O)cc1 | 5.21% (active) | -11.5% (active) | -51% (active) | 6.42% (active) | -25% (active) | -75.3% (active) | –
O=C1/C(=C\c2ccc(Cl)cc2)CN(C(=O)c2ccccc2)C/C1=C\c1ccc(Cl)cc1 | 19.8% | -18.1% (active) | -33.8% (active) | 2.9% (active) | -48.2% (active) | -71.8% (active) | –
CCN(CC)CCNc1ccc(CO)c2oc3cc(Cl)ccc3c(=O)c12 | 94.9% | 78.4% | 71.3% | 64.5% | 58.6% | 88.3% | 98.6%
NC(=O)CC1(c2ccccc2)CCCCC1 | 102% | 109% | 108% | 96.4% | 95.6% | 102% | 101%
CC(C)=CCc1cc(O)cc2c1OC(C=C(C)C)C1=C2C(=O)C2=C(NCCS2(=O)=O)C1=O (centres undefined) | 18.3% | -56.4% (active) | 4.68% (active) | -54.5% (active) | -15.4% (active) | -12.6% (active) | 43.3%
CCN(CC)CCNC(=O)c1ccc(NC(C)=O)cc1 | 106% | 101% | 107% | 101% | 105% | 102% | 108%
Clc1ccc(Sc2nc(NC3CC3)nc(Sc3ccc(Cl)cc3)n2)cc1 | 104% | 87.8% | 83.3% | 72% | 53.7% | 90.2% | 76.6%
CCN(CC)CCSCCCNc1c2ccc(Cl)cc2nc2ccc(OC)cc12 | 5.29% (active) | -94.7% (active) | -23.7% (active) | -33% (active) | -55.9% (active) | -73.2% (active) | -10.9% (active)
CCOC(=O)C1CCc2c(ccc3ccccc23)N1CCC#N (centres undefined) | 96% | 35.6% | 91.9% | 85.9% | 96.4% | 93.5% | 94.9%
Cc1cc2c(C)c3cc(C)c(N)cc3nc2cc1N | 57.8% | 12% | 4.58% (active) | -4.55% (active) | -9.81% (active) | 28.3% | 9.44% (active)
O=C1/C(=C\c2ccc(F)cc2)CN(C(=O)c2ccc([N+](=O)[O-])cc2)C/C1=C\c1ccc(F)cc1 | 5.36% (active) | -30% (active) | -58.4% (active) | -9.52% (active) | -72.7% (active) | -79.1% (active) | –
CCOC(=O)N1C/C(=C/c2ccc(Cl)cc2)C(=O)/C(=C/c2ccc(Cl)cc2)C1 | 81.5% | 38.4% | 1.52% (active) | 5.24% (active) | -60.4% (active) | -59.8% (active) | –
CN(C)c1ccc(Cc2ccc(N(C)C)cc2Cl)c(Cl)c1 | 136% | 109% | 91.2% | 111% | 95.4% | 96.8% | 90.4%
CO/N=C(/C(=O)NC1C(=O)N2C(C(=O)O)=C(COC(N)=O)CSC12)c1ccco1 (centres undefined) | 108% | 104% | 110% | 94.2% | 104% | 104% | 113%
C#Cc1ccc(-n2c(/C=C/c3ccc(Cl)c(F)c3)nc3ncccc3c2=O)cc1 | 10.7% | -3.46% (active) | -27.3% (active) | 3.48% (active) | -52.8% (active) | -84.3% (active) | –
Cc1cc(N(CCCNc2ccnc3cc(Cl)ccc23)Cc2cccs2)nc(Cl)n1 | 33.7% | 48.9% | 32.9% | 40.8% | 21.4% | 36.8% | 39.1%

SMILES | growth (BT-549 breast) | growth (MDA-MB-435 melanoma) | growth (SW-620 colon) | growth (MCF7 breast) | growth (HCT-116 colon) | growth (HCC-2998 colon) | growth (KM12 colon)
Cc1cc(C)c(NC(=O)c2sc3nc4c(cc3c2N)C(=O)CCC4)c(C)c1 | 56.7% | -34.4% (active) | 15.6% | 16.8% | 23.1% | 30.9% | 27.3%
COc1ccc(-c2nc(-c3nc4ccc(Cl)cc4[nH]3)c3ccccn23)cc1 | 42.9% | 58.3% | 75.2% | 41.5% | 4.9% (active) | 69.3% | –
N=C(N)c1ccc(-c2ccc(-c3ccco3)o2)cc1 | 80.2% | 55.4% | 60.3% | 42.8% | 42.5% | -28.3% (active) | –
O=C(Nc1ccc(Cl)cc1)N1NC(c2ccc(Cl)cc2)C=C1c1ccccc1 (centres undefined) | 102% | 103% | 110% | 89.6% | 104% | 97.5% | 96.3%
COc1ccc(Cl)cc1-n1nnc(-c2nc3ccccc3[nH]2)c1N | 98.8% | 88.6% | 75.6% | 94.3% | 55.4% | 93.4% | –
N#CCCN1C/C(=C/c2ccc(Br)cc2)C(=O)/C(=C/c2ccc(Br)cc2)C1 | -23.3% (active) | -43.3% (active) | -53.7% (active) | 0.16% (active) | -50.8% (active) | -87.4% (active) | –
CCCCN(CCCC)c1cc(C(=O)CCCCCN)c2ccccc2n1 | 68.2% | -52.1% (active) | 39.8% | 40% | -95.6% (active) | -31.4% (active) | -93.3% (active)
COc1cc2cc3c(nc2cc1OC)CCN3Cc1ccc(NC(=O)Nc2ccc(F)cc2F)cc1 | 76.7% | 89% | 100% | 81.3% | 81.3% | 85.1% | 87.2%
COc1ccc(/C=C2/CN(CCC#N)C/C(=C\c3ccc(OC)cc3)C2=O)cc1 | 5.02% (active) | -30% (active) | -37.2% (active) | 10.4% | -68.2% (active) | -82.3% (active) | –
C#Cc1ccc(-n2c(/C=C/c3cc(OC)cc(OC)c3)nc3ncccc3c2=O)cc1 | 65.2% | 79.1% | 105% | 68.5% | 74.8% | 94.2% | –
Clc1cc2c(c(CSc3nc4ccccc4n4cccc34)c1)OCOC2 | 81.2% | 92.2% | 94.4% | 8.11% (active) | 80% | 85.4% | 88.4%
COc1ccc(C(=O)/C=C/c2cc(-c3cc(OC)c(OC)c(OC)c3)n[nH]2)cc1 | 14.4% | 15.6% | -37.6% (active) | 16.5% | -76.3% (active) | 91.3% | -60.1% (active)
Nc1ccc2c(c1)Cc1cc(N)c(Br)cc1-2 | 94.4% | 102% | 108% | 51.4% | 101% | 80.8% | 99.6%
COc1cc2nc(Nc3cccc(NC(C)=O)c3)nc(N)c2cc1OC | 118% | 123% | 95.9% | 99.5% | 95.9% | 113% | 89.5%
O=C(Nc1cccc(-n2cc(-c3ccncc3)c(-c3ccc(O)c(Cl)c3)n2)c1)c1ccc(N2CCOCC2)c(C(F)(F)F)c1 | 47.2% | 53.9% | 36.3% | 24.6% | 26.7% | 23.6% | 14.9%
CC/C(=C(/c1ccc(OCCN(C)C)cc1)c1ccc(OC(=O)CCCCC(=O)c2c(C)[nH]c(/C=C3\N=C(c4ccc[nH]4)C=C3OC)c2C)cc1)c1ccccc1 | 60.8% | 61.4% | 55.8% | -22% (active) | 48.3% | 76.6% | –
CCCN(CCC)CCC(O)c1cc2c(c3ccccc13)CCCC2 (centres undefined) | 92.5% | 97.7% | 94.1% | 82.4% | 70.3% | 87.6% | 101%
O=C1CC[C@@H]2CCCC[C@@H]2C1 | 136% | 103% | 108% | 97.2% | 104% | 112% | 112%
